The assay concerns the target AMP-activated protein kinase, AMPK (Homo sapiens) (UniProt P54646+O43741+P54619+Q9UGJ0+Q9Y478+Q13131+Q9UGI9). In words: AMP-dependent Kinase enzyme assay. An in vitro enzyme assay that detects ADP turnover that is directly proportional to AMPK activity. This uses naive AMPK that is activated during the assay with MK-8722. It is filed as functional. Also noted: scale not given: direction of the effect not stated beside the values. To be noted: 30 µM.
Turning to `COCCN(C)C[C@@H]1CN(Cc2ccnc3ccccc23)C[C@@H]1CO`, the Percent Effect is -4.2%.
The figure for `O=C(Cc1c(F)cccc1Cl)Nc1cccc(N2CCCC2)c1` is -5.51%; for `Cc1cccc(N2CCN(C(=O)CNCCn3cccn3)CC2)c1` it is -3.32%; for `O=C(c1nnn(-c2ccc(F)cc2)n1)N(CCO)Cc1ccccc1` it is 3.9%.
As for `CCOc1ccccc1-n1c(C2CC(=O)N(C)C2)n[nH]c1=O` (stereo not given), the figure is 7.89%; as for `CCN(Cc1cccnc1)C1CCN(c2ccccc2)C1=O` (stereo not given), -2.42%.
As for `COc1ncnc(N)c1CNCCc1ccc(-n2cccn2)cc1`, the figure is 6.72%; as for `Cc1nn(C)cc1C(=O)N1CCC(C(=O)c2nc3ccccc3s2)CC1`, 20.7%.
In the case of `CSCCC(NC(=O)c1ccco1)C(=O)N(C)Cc1ccsc1` (stereo not given), the Percent Effect was -5.54%.
The figure for `CC(C)(C)CC(NC(=O)N1CCS(=O)(=O)CC1)C(F)(F)F` (stereo not given) is -0.804%; for `CC(NC(=O)NC1CCN(Cc2ccncc2)CC1)c1cccc(F)c1` (stereo not given) it is 1.09%; for `O=C(NCc1nc[nH]n1)c1cc(COc2cccc(F)c2)[nH]n1` it is 2.9%.
For the compound `COCCOc1ccc(F)cc1NCc1nc2ccccc2n1C`, the Percent Effect was 8.68%.
`Cc1cccc(C)c1Nc1noc2c1CN(C(=O)c1cn(C)cn1)CC2`: the Percent Effect came out at 17.2%.
The figure for `CC(NC(=O)C1CC1)C(=O)N(C)Cc1ccsc1` (stereo not given) is -1.9%.
Turning to `CC(NC(=O)N1CCCN(C)CC1)c1ccc(S(N)(=O)=O)cc1` (stereo not given), the Percent Effect came out at 5.68%.
As for `Cc1cc(NC(=O)CO)nn1-c1ccc(Cl)cc1Cl`, the figure is -3.56%; as for `O=C(Nc1cccc(F)c1)NC1CCN(Cc2ccncc2)CC1`, 1.71%.
The figure for `Cc1cc(=O)[nH]c(=O)n1Cc1ccccc1` is 1.77%.
As for `Cc1cnccc1CNCc1ccc(OC23CCCN(CC2)C3)cc1` (stereo not given), the figure is -10.2%.
Turning to `Cc1cc(C)cc(OCCN(C)C2CCOC2=O)c1` (stereo not given), the Percent Effect is -0.216%.
As for `CC(C)NC(=O)C1(Cc2ccccc2-c2cncnc2)CCCNC1` (stereo not given), the figure is 18.8%; as for `Cc1ncoc1C(=O)N1CCOC(Cc2ccccc2)C1` (stereo not given), 8.13%; as for `Cc1cc(-c2cc3nc(C)c(C)c(NCC4COCCO4)n3n2)no1` (stereo not given), 17.6%.
The figure for `O=C1NCCCCC1NC(=O)N1CCc2ccccc21` (stereo not given) is -3.02%; for `CCCOc1cc(CNC(=O)Nc2ccc(C)cc2)ccn1` it is 1.3%; for `Fc1ccc(C2CCCCN2Cc2cc(-c3ccccn3)no2)cc1` (stereo not given) it is 7.03%.
For the compound `CCS(=O)(=O)CCCN1CCSCC1c1ccc(Cl)cc1` (stereo not given), the Percent Effect is -4.64%.
The figure for `COc1ccc(N2CCC(NC(=O)c3ccc(C#N)cc3)CC2)cc1` is 5.1%.
Turning to `CCc1cccc(C)c1NC(=O)NCCCN(CC)S(C)(=O)=O`, the Percent Effect was determined as 22.2%.
As for `COc1ccccc1C(C)(C)NC(=O)c1ccc(F)c(NC(C)=O)c1`, the figure is -4.2%; as for `O=C(CCN1CCCO1)N1CC[C@@H](CNC(=O)N2CCCC2)[C@H](O)C1`, -5.68%.
The figure for `CC(C(=O)NC1(C#N)CCCCC1)N1CCc2c(ncn2C)C1` (stereo not given) is -9.22%; for `CCCn1cc(NC(=O)c2cccc(CN3CC[C@H](O)C3)c2)nn1` it is -5.04%.
The figure for `COC(=O)CC1CCCCN1CC(=O)Nc1ccc(F)cc1Cl` (stereo not given) is 8.66%; for `Cc1cc(C)c(C(=O)N2CCC3(CCCNC3)C2)cc1C` (stereo not given) it is 7.09%.
As for `COC(=O)N1CCCCC1C(=O)N1CCN(c2ncccc2C)CC1` (stereo not given), the Percent Effect was -4.85%.
The figure for `CC(C)c1nnc(CN2CC(n3cccn3)C2)o1` is -4.54%.
Take `CN1CCN(C(=O)C2(S(C)(=O)=O)CCCC2)Cc2ccccc21`: the Percent Effect is -2.88%.
As for `CS(=O)(=O)c1ccc(-c2cc(C3CC3)c(C#N)c(N)n2)cc1`, the figure is 12.5%.

For the origin of these results see ChEMBL document CHEMBL3988442, “University of Dundee, Small-Polar-MMV Screening Library” (2021).
